Experimental data as given in ChEMBL document CHEMBL1961873, “Compounds: GSK PKIS; Assays: Nanosyn kinase panel” (2012).

What was measured:
[1] = molecular target: T1, 3-phosphoinositide-dependent protein kinase 1 (Homo sapiens) (UniProt O15530); conditions: at 0.1 µM;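 further: values are mean inhibition of PDK1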
T1 sequence (whole entry): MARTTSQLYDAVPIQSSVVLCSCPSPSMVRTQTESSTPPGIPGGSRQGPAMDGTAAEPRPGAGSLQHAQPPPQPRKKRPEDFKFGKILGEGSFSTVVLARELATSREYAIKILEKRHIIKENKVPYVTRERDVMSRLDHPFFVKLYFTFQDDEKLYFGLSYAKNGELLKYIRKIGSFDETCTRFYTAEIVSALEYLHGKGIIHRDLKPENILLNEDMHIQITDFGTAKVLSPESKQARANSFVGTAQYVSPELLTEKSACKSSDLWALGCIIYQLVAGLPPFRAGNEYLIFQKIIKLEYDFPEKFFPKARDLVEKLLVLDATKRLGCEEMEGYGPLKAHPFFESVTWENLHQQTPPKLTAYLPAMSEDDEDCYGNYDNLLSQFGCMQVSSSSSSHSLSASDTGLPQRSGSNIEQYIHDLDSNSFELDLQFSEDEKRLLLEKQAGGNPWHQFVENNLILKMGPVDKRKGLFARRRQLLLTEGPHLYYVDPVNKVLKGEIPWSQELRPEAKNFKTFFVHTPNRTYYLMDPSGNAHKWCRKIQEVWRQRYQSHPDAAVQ

[2] = molecular target: cAMP-dependent protein kinase catalytic subunit alpha (Homo sapiens) (UniProt P17612); conditions: at 0.1 µM
[3] = molecular target: cAMP-dependent protein kinase catalytic subunit alpha (Homo sapiens) (UniProt P17612); conditions: at 1 µM
[4] = molecular target: Protein kinase C alpha type (Homo sapiens) (UniProt P17252); conditions: at 0.1 µM
[5] = molecular target: Protein kinase C alpha type (Homo sapiens) (UniProt P17252); conditions: at 1 µM
[6] = molecular target: Protein kinase C beta type (Homo sapiens) (UniProt P05771); conditions: at 0.1 µM
Chain of Protein kinase C beta type (Homo sapiens) (P05771 2-671 limits assumed): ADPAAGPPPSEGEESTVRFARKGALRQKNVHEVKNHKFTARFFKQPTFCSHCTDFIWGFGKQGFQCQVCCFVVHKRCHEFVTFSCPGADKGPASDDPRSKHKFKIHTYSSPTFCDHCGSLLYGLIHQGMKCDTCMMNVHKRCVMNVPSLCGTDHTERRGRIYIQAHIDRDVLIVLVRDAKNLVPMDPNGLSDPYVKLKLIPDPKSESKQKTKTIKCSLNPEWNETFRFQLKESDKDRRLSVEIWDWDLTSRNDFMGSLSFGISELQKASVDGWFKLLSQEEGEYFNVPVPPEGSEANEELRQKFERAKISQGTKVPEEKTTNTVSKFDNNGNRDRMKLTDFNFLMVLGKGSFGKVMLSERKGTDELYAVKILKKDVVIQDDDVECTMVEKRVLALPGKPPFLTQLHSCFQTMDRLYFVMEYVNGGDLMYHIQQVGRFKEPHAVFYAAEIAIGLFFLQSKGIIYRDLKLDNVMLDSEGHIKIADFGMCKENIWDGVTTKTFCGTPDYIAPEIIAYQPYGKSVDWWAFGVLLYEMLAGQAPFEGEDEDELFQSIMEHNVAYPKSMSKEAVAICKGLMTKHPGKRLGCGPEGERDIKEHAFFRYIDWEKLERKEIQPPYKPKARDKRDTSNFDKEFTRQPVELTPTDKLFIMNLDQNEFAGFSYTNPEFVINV

[7] = molecular target: Protein kinase C beta type (Homo sapiens) (UniProt P05771); conditions: at 1 µM
[8] = molecular target: Protein kinase C eta type (Homo sapiens) (UniProt P24723); conditions: at 0.1 µM
Chain of Protein kinase C eta type (Homo sapiens) (P24723 whole entry): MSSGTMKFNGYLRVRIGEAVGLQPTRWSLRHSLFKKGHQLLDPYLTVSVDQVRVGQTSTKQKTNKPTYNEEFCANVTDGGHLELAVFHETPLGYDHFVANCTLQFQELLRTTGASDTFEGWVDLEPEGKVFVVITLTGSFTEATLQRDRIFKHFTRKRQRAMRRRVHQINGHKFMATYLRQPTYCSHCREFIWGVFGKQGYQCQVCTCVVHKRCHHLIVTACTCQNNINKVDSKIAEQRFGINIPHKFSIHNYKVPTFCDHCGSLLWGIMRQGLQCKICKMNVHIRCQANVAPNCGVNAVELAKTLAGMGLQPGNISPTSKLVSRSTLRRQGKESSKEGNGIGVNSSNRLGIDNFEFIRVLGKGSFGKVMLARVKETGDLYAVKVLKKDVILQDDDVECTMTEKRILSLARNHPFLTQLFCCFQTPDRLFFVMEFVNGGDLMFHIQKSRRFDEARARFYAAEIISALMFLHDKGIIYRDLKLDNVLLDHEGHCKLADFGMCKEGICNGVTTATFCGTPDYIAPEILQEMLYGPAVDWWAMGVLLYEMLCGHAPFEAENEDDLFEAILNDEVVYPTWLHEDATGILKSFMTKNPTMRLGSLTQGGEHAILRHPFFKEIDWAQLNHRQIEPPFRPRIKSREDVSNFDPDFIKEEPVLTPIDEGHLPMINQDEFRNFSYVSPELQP

[9] = molecular target: Protein kinase C eta type (Homo sapiens) (UniProt P24723); conditions: at 1 µM
[10] = molecular target: Protein kinase C gamma type (Homo sapiens) (UniProt P05129); conditions: at 0.1 µM
[11] = molecular target: Protein kinase C gamma type (Homo sapiens) (UniProt P05129); conditions: at 1 µM
[12] = molecular target: T2, Protein kinase C iota type (Homo sapiens) (UniProt P41743); conditions: at 0.1 µM
T2 sequence (whole entry): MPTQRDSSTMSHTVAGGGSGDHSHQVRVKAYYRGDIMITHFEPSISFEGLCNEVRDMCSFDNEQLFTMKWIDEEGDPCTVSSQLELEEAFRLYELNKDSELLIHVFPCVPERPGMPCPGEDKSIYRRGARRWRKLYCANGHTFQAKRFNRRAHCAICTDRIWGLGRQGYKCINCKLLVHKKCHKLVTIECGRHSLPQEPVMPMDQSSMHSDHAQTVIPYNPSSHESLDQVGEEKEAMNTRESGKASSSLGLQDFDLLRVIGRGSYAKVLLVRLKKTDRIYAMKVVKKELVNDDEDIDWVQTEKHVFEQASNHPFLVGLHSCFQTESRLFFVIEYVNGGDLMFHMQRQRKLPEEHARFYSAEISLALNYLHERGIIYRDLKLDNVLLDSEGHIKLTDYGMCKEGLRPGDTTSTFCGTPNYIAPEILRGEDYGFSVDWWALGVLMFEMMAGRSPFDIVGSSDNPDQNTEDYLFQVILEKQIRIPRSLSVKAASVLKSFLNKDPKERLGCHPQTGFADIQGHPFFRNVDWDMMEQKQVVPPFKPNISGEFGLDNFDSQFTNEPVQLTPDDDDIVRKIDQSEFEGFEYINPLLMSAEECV

[13] = molecular target: T2, Protein kinase C iota type (Homo sapiens); conditions: at 1 µM
[14] = molecular target: Protein kinase C theta type (Homo sapiens) (UniProt Q04759); conditions: at 0.1 µM
Chain of Protein kinase C theta type (Homo sapiens) (Q04759 whole entry, looked up): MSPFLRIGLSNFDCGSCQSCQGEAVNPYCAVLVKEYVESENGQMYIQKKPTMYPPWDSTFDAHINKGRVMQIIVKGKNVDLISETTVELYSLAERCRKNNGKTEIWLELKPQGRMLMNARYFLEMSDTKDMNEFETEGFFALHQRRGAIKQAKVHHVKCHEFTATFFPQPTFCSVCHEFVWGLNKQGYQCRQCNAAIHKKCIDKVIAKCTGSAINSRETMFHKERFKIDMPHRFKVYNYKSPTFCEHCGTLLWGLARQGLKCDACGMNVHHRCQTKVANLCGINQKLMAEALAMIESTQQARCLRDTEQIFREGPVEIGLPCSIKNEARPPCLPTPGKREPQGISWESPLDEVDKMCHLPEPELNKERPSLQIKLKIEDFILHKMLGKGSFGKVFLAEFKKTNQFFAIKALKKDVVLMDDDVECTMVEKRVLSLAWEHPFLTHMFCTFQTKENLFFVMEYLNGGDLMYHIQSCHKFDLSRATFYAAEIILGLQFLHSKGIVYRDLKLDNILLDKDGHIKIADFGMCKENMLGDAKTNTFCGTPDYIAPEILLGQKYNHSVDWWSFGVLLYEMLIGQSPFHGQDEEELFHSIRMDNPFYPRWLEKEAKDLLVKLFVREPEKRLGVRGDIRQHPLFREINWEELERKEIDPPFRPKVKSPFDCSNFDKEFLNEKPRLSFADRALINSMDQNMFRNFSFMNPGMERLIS

[15] = molecular target: Protein kinase C theta type (Homo sapiens) (UniProt Q04759); conditions: at 1 µM
[16] = molecular target: Protein kinase C beta type (Homo sapiens) (UniProt P05771); conditions: at 0.1 µM; remark: listed apart in the source
[17] = molecular target: Protein kinase C beta type (Homo sapiens) (UniProt P05771); conditions: at 1 µM; remark: listed apart in the source
[18] = molecular target: T3, Serine/threonine-protein kinase D1 (Homo sapiens) (UniProt Q15139); conditions: at 0.1 µM
T3 sequence (whole entry): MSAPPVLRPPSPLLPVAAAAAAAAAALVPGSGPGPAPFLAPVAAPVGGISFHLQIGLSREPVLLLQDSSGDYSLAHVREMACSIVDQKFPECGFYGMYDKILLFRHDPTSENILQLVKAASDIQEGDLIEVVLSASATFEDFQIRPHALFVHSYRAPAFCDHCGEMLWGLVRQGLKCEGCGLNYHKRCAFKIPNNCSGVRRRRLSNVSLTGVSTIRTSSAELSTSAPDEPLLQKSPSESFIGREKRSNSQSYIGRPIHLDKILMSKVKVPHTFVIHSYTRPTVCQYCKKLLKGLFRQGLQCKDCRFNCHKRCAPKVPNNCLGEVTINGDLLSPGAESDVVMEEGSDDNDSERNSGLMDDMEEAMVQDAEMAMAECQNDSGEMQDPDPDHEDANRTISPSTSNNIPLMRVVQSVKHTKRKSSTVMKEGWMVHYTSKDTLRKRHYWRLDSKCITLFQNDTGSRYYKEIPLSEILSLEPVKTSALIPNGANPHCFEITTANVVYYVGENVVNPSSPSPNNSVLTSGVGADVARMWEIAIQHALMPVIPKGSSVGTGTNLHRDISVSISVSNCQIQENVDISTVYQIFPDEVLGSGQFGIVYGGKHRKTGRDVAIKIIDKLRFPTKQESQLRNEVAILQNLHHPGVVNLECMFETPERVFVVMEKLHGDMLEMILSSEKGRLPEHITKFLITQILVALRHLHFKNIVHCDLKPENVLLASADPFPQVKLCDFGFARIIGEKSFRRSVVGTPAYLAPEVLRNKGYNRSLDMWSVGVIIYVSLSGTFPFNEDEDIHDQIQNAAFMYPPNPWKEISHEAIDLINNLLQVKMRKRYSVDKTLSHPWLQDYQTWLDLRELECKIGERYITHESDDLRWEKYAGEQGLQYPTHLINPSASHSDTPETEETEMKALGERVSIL

[19] = molecular target: T3, Serine/threonine-protein kinase D1 (Homo sapiens); conditions: at 1 µM
[20] = molecular target: T4, Serine/threonine-protein kinase D2 (Homo sapiens) (UniProt Q9BZL6); conditions: at 0.1 µM;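 further: reported percent inhibition values are means, part of the GSK PKIS kinase panel screen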
T4 sequence (whole entry): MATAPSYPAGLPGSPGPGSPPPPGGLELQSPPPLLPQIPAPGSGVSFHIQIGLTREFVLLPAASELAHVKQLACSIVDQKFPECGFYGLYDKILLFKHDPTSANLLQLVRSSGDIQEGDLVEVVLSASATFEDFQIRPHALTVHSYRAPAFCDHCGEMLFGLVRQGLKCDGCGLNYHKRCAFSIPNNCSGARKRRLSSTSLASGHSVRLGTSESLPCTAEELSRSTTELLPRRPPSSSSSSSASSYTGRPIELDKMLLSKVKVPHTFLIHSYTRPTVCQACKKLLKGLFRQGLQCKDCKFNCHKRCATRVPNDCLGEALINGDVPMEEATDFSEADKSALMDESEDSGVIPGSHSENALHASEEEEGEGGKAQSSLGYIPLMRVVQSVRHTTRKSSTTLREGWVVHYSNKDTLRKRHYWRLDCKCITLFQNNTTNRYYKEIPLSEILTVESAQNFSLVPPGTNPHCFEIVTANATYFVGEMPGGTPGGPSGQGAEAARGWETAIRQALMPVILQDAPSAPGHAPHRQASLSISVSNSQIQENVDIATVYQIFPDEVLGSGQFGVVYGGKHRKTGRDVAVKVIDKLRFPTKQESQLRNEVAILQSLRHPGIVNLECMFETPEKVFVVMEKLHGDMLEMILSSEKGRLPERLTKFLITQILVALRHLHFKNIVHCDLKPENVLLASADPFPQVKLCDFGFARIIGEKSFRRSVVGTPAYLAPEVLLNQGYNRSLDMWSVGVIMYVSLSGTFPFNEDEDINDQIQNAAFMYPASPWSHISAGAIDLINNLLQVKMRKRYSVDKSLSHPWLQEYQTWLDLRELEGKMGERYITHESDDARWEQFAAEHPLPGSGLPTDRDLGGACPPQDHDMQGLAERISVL

Structure (SMILES)	inhibition [1] [%]	inhibition [2] [%]	inhibition [3] [%]	inhibition [4] [%]	inhibition [5] [%]	inhibition [6] [%]	inhibition [7] [%]	inhibition [8] [%]	inhibition [9] [%]	inhibition [10] [%]	inhibition [11] [%]	inhibition [12] [%]	inhibition [13] [%]	inhibition [14] [%]	inhibition [15] [%]	inhibition [16] [%]	inhibition [17] [%]	inhibition [18] [%]	inhibition [19] [%]	inhibition [20] [%]
NS(=O)(=O)c1ccc(N/N=C2\C(=O)Nc3ccc(C(=O)NCCc4c[nH]cn4)cc32)cc1	14.2	2.18	7.07	1.52	5.32	1.16	-0.4	5.07	2.38	0.92	5.55	2.26	2.34	2.03	3.63	1.05	2.48	6.28	34.4	5.45
CS(=O)(=O)CCNCc1ccc(-c2ccc3ncnc(Nc4ccc(OCc5ccccc5)c(Cl)c4)c3c2)o1	-0.51	-0.81	1.12	0.09	-0.42	-1.09	-2.64	1.32	-1.74	1.29	0.93	0.76	1.11	0.62	0.16	-0.28	0.08	-0.53	0.36	-0.95
Fc1cccc(COc2ccc(Nc3ncnc4sc(-c5cccs5)cc34)cc2Cl)c1	-0.7	1.34	1.04	-0.17	0.09	-0.52	-0.08	1.43	1.98	-0.34	2.13	0.71	1.19	0.32	0.01	-0.19	0.44	0.09	0.23	-1.32
Cc1nnc(-c2ccc(C)c(-c3ccc(C(=O)Nc4cccc(C#N)c4)cc3)c2)o1	0.99	2.18	1.76	0.5	0.89	-0.92	2.05	0.8	3.76	1.49	5.13	-0.73	-1.05	1	1.47	1.09	1.38	4.29	4.48	2.17
Nc1nc(-c2ccc3c(c2)C(=Cc2cc(Br)c(O)c(Br)c2)C(=O)N3)cs1	-1.98	-0.95	-0.7	-0.01	1.51	0.67	0.52	-1.62	-1.96	-2.56	2.01	0.79	0.34	-1.06	0.33	-0.52	1.78	-1.69	-1.78	-2.06
COc1ccc(COc2ccc(Cc3cnc(N)nc3N)cc2OC)cc1	1.69	4.69	1.52	1.05	1.13	3.26	2.56	1.31	-0.03	2.11	0.23	0.94	2.56	0.95	-0.58	2	1.96	0.61	2.03	-0.07
NS(=O)(=O)c1cccc(-c2ccc3c(NC(=O)C4CC4)n[nH]c3c2)c1	-1.98	-0.94	0.85	-0.24	0.92	-0.11	2.66	-2.13	-2.3	-1.53	3.74	0.3	0.53	0.17	0.88	-0.62	2.57	-0.83	0.65	-0.79
NC(=O)c1cccc(Nc2nccc(Nc3cccc4[nH]ncc34)n2)c1	-1.42	7.26	10.7	-0.39	14.6	0.67	2.07	-3	5.2	0.25	9.98	-0.89	-1.43	0.02	6.28	-1.01	7.52	-1.68	6.22	-1.94
CCn1c(-c2nonc2N)nc2c(C#CC(C)(C)O)nc(CN3CCCC3)cc21	0.46	8.62	44.9	2.29	6.77	3.02	14.2	19.5	67.3	3.19	8.24	0.19	1.41	2.28	7.85	3.25	6.65	1.55	5.93	1.71
CC(=O)Nc1cccc(C#Cc2cncnc2Nc2ccc(OCc3cccc(F)c3)c(Cl)c2)n1	-0.76	2.4	4.87	1.1	0.59	5.03	8.84	0.65	3.65	2.74	1.63	0.57	-0.05	1.96	3.96	2.66	2.15	-0.03	-2.44	-1.45
COc1ccc(-c2ccncc2)cc1C(N)=O	1.13	2.54	3.05	1.07	1.9	-0.74	0.96	3.72	6.14	2.34	1.71	0.36	1.27	2.73	4.84	0.88	2.35	5.51	15.2	4.91
CS(=O)(=O)CCNCc1ccc(-c2ccc3ncnc(Nc4ccc(OCc5cccc(F)c5)c(C(F)(F)F)c4)c3c2)o1	2.02	1.79	2.53	1.25	1.29	0.59	1.62	4.51	4.84	1.87	4.01	2.77	0.63	2.4	2.71	1.67	2.44	4.99	3.72	4.63
CCN1CCC(CC(=O)Nc2n[nH]c3nc(-c4cccs4)c(Br)cc23)CC1	-2.02	-1.4	1.75	-0.16	0.74	2.07	1.35	-3.78	0.16	-1.57	1.17	-1.06	-1	-1.26	-0.68	-1.4	2.84	-1.83	-1.4	-2.1
